Source: PubChem BioAssay
This is one part of the list. The source made the active and inactive calls. Unless noted, no stated cut-off is given here; in the data, active means inhibition above about 30%; inactive means the rest.

Key:
[1] = molecular target: Sphingosine 1-phosphate receptor 4 (Homo sapiens) (UniProt O95977); experiment: S1P4 receptor antagonists, human, confirmation, cell-based (AID 1524); settings: S1P4-expressing cell line, antagonist mode, reporter read-out; at 4.98 µM; hits give high values
[2] = molecular target: Sphingosine 1-phosphate receptor 1 (Homo sapiens) (UniProt P21453); experiment: S1P1 receptor antagonists, human, counter-screen for S1P4 antagonist project, cell-based (AID 1564; in the data active means inhibition above about 40%;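 further: receptor stimulated with S1P near its EC80; 0% = agonist stimulated wells and 100% = vehicle only wells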); settings: cell-based S1P1 antagonist counterscreen, at 4.98 µM, hits give high values
[3] = molecular target: Peroxisome proliferator-activated receptor gamma (Homo sapiens) (UniProt P37231); experiment: agonists of PPARgamma SRC-2 coactivator recruitment, confirmation, biochemical, HTS (AID 1297; in the data active means activation above about 22%;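 further: 0% = vehicle alone and 100% = reference agonist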); settings: biochemical SRC-2 recruitment by PPARgamma; at 8 µM; hits give high values
[4] = molecular target: Peroxisome proliferator-activated receptor gamma (Homo sapiens) (UniProt P37231); experiment: PPARgamma agonists recruiting SRC-1 coactivator, confirmation, biochemical (AID 1300; in the data active means activation above about 20%;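 further: 0% = vehicle wells and 100% = reference agonist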); settings: PPARgamma–SRC-1 coactivator recruitment biochemical assay; at 8 µM; hits give high values
[5] = molecular target: Peroxisome proliferator-activated receptor gamma (Homo sapiens) + Nuclear receptor coactivator 3 (Homo sapiens) (UniProt P37231+Q9Y6Q9); experiment: PPARgamma-driven SRC-3 coactivator recruitment agonists, confirmation, biochemical (AID 1301; in the data active means activation above about 24%;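 further: 0% = vehicle wells and 100% = reference agonist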); settings: biochemical PPARgamma-SRC-3 coactivator recruitment, agonist mode; at 8 µM; hits give high values
[6] = molecular target: Oxysterols receptor LXR-beta (Homo sapiens) (UniProt P55055); experiment: LXR agonists, Gal4 luciferase reporter, confirmation, counter-screen for hcDAF-12 agonist project, cell-based, luminescence, HEK293, H. contortus campaign (AID 743027;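 active means mean percent activation of the reporter above a cutoff set as the average over tested compounds plus their standard deviation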); settings: HEK293 Gal4-LXR tk-luc reporter, 24 h, at 6.8 µM, hits give high values, normalized: DMSO 0%, positive control 100%
[7] = test system: Nuclear hormone receptor DAF-12 (Haemonchus contortus); experiment: H. contortus DAF-12 receptor agonists, confirmation, cell-based, luminescence, HEK293, lit1-tk-luc, triplicate (AID 743032;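 active means mean activation across triplicate tests above the threshold derived from the earlier primary screen, cut at about 5.5% in these data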;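 further: 0% = DMSO only wells and 100% = 3 µM Δ7-dafachronic acid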); settings: HEK293 hcDAF-12 lit1-tk-luc reporter, at 6.8 µM, hits give high values, % of Δ7-dafachronic acid response
[8] = molecular target: Neuropeptide Y receptor type 2 (Homo sapiens) (UniProt P49146); experiment: NPY-Y2 potentiators or agonists, confirmation, cell-based (AID 1539; in the data active means activation above about 33%); settings: cell-based NPY-Y2 potentiator/agonist assay; at 3.6 µM; hits give high values
[9] = molecular target: Neuropeptide Y receptor type 1 (Homo sapiens) (UniProt P25929); experiment: NPY-Y1 potentiators or agonists, counter-screen for NPY-Y2 potentiator project, cell-based, fluorescence (AID 1651; in the data active means activation above about 45%;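 further: cells stimulated with submaximal NPY then isoproterenol with phosphodiesterase inhibitor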); settings: Y1 HEK293-CNG cells, membrane potential fluorescence; at 3.6 µM; hits give high values
[10] = molecular target: Neuropeptide Y receptor type 1 (Homo sapiens) (UniProt P25929); experiment: NPY-Y1 direct agonists, selectivity assay for NPY-Y2 potentiator project, cell-based, fluorescence (AID 1702;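 active means activation above the mean of DMSO-only control wells plus 3 SD, cut at about 18% in these data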;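 further: cells stimulated with 1 µM isoproterenol plus the PDE inhibitor Ro 20-1724; 0% = isoproterenol with DMSO and no NPY and 100% = 40 nM NPY; Y1 agonists lower the membrane potential dye signal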); settings: HEK293 Y1-CNGC, membrane potential fluorescence, agonism; at 3.6 µM; hits give high values
[11] = CNGC cAMP sensor activity inhibitors, counter-screen for NPY-Y2 potentiator project, cell-based, HEK293-CNG parental, membrane potential fluorescence (AID 1703;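 active means inhibition above the control-well mean plus 3 SD of those wells, cut at about 22% in these data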;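 further: 0% = DMSO with isoproterenol and 100% = DMSO without isoproterenol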); settings: isoproterenol cAMP, at 3.6 µM, hits give high values
[12] = molecular target: Neuropeptide Y receptor type 2 (Homo sapiens) (UniProt P49146); experiment: NPY-Y2 direct agonists, counter-screen for NPY-Y2 potentiator project, cell-based, fluorescence (AID 1710;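 active means activation above the mean of solvent-only control wells plus 3 SD, cut at about 10% in these data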;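 further: cells stimulated by isoproterenol with no NPY added so direct agonism is tested; 0% = DMSO with isoproterenol alone and 100% = NPY at EC100 plus isoproterenol; agonism lowers probe fluorescence through less cAMP and CNG channel opening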); settings: HEK293 Y2/CNGC cells, membrane potential fluorescence, agonist mode; at 3.6 µM; hits give high values
[13] = growth loss of phage-infected E. coli expressing H. pylori AddAB, confirmation, AddAB inhibitor project, absorbance, E. coli V3065, T4 phage, triplicate (AID 488942;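 active means mean inhibition above a set limit taken from the earlier primary screen, cut at about 13% in these data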;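 further: higher means less bacterial growth since AddAB block lets phage replicate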); settings: OD, at 11.9 µM, hits give high values, T4 phage with gene 2 nonsense mutations
[14] = growth loss of RecBCD+ E. coli with mutant T4 phage, counter-screen for AddAB inhibitor project, absorbance, V66 E. coli (AID 488955;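 active means mean inhibition above the mean of solvent-only control wells plus 3 SD, cut at about 4% in these data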;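 further: optical density read after an 18 h incubation at 37 °C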); settings: OD growth, at 11.9 µM, hits give high values
[15] = bacterial viability inhibition counter-screen, confirmation, counter-screen for AddAB inhibitor project, absorbance (AID 488956; in the data active means inhibition above about 25%); settings: absorbance (AddAB counterscreen), at 11.9 µM, hits give high values
[16] = molecular target: Nuclear receptor coactivator 3 (Homo sapiens) (UniProt Q9Y6Q9); experiment: SRC3 coactivator transcriptional activity inhibitors, confirmation, cell-based, luminescence, quadruplicate (AID 588792;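 active means mean inhibition over 43.08%, the solvent-only control mean plus 3 SD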;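 further: 0% = DMSO treated cells and 100% = gossypol at 36 µM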); settings: HEK293 GAL4-SRC3 luciferase reporter, at 3.6 µM, hits give high values
[17] = test system: transactivating tegument protein VP16 (Human herpesvirus 1), Gal4-VP16 luciferase reporter; experiment: VP16 transactivation inhibitors, counter-screen for SRC3 inhibitor project, cell-based, luminescence, high throughput (AID 588794); settings: mammalian cells, VP16-driven luciferase reporter luminescence; at 3.6 µM; hits give high values
[18] = molecular target: Nuclear receptor coactivator 1 (Homo sapiens) (UniProt Q15788); experiment: SRC1 coactivator transcriptional activity inhibitors, confirmation, cell-based, luminescence, quadruplicate (AID 588820;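 active means mean inhibition above 46.68%, the untreated control wells mean plus 3 SD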;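 further: 0% = DMSO wells and 100% = gossypol 36 µM treated wells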); settings: HEK293 GAL4-SRC1 luciferase reporter, at 3.6 µM, hits give high values
[19] = VP16 transactivation inhibitors, counter-screen for SRC1 inhibitor project, cell-based, luminescence, high throughput (AID 588824; in the data active means inhibition above about 25%); settings: cell-based VP16 transactivation luciferase luminescence; at 3.6 µM; hits give high values
[20] = molecular target: Photoreceptor-specific nuclear receptor (Homo sapiens) (UniProt Q9Y5X4); experiment: NR2E3 agonist confirmation in cells, cell-based, luminescence, CHO-S two-hybrid (AID 624378;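 active means average inhibition above a cutoff equal to the mean inhibition of all tested compounds plus one SD, cut at about 70% in these data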;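 further: 0% = DMSO in NR2E3 cells and 100% = DMSO in cells lacking NR2E3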); settings: CHO-S mammalian two-hybrid NR2E3-NCOR, luciferase luminescence; at 3.98 µM; hits give high values
[21] = GAL4-VP16 reporter modulators, confirmation, counter-screen for NR2E3 agonist project, cell-based, luminescence, CHO-S, high throughput (AID 624379;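 active means mean inhibition above a cutoff equal to the average over all tested compounds plus one standard deviation, cut at about 70% in these data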;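 further: 0% = DMSO with VP16-transfected cells and 100% = DMSO with cells lacking VP16; higher means less reporter light so more repression of VP16 activity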); settings: CHO-S GAL4-VP16 luciferase reporter, at 3.98 µM, hits give high values
[22] = StAR promoter reporter inhibitors, counter-screen for LRH-1 inverse agonist project, cell-based, luminescence, high throughput (AID 651611; in the data active means inhibition above about 28%); settings: StAR promoter luciferase reporter counterscreen, at 3.6 µM, hits give high values
[23] = molecular target: Nuclear receptor subfamily 5 group A member 2 (Homo sapiens) (UniProt O00482); experiment: LRH-1 (NR5A2) inverse agonists, retest, confirmation, cell-based, luminescence (AID 651613; in the data active means inhibition above about 42%;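 further: HEK293T cells co-transfected with LRH-1 and StAR promoter luciferase reporter; 0% = vehicle wells and 100% = parental cells lacking receptor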); settings: cell-based LRH-1 luciferase reporter, inverse agonism; at 3.6 µM; hits give high values
[24] = molecular target: Steroidogenic factor 1 (Homo sapiens) (UniProt Q13285); experiment: SF1 (NR5A1) inverse agonists, counter-screen for LRH-1 inverse agonist project, cell-based, luminescence, high throughput (AID 651614; in the data active means inhibition above about 44%;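 further: cells cotransfected with StAR promoter reporter and SF1 expression vector; 0% = vehicle on cells with receptor and 100% = vehicle on cells lacking receptor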); settings: cell-based SF1 luciferase reporter, at 3.6 µM, hits give high values
[25] = VP16 transactivation reporter inhibitors, counter-screen for LRH-1 inverse agonist project, cell-based, luminescence, high throughput (AID 651615; in the data active means inhibition above about 33%); settings: Gal4-VP16 luciferase reporter cells, at 3.6 µM, hits give high values
[26] = growth loss of phage-infected RecBCD+ E. coli, confirmation, RecBCD inhibitor project, absorbance, E. coli V66, T4 gene 2 phage (AID 651982;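 active means mean inhibition over triplicates exceeding the hit threshold derived in the original primary screen, cut at about 11% in these data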); settings: E. coli V66 + T4 2- phage, growth OD; at 11.9 µM; hits give high values
[27] = E. coli viability inhibition, counter-screen for RecBCD inhibitor project, absorbance, high throughput (AID 651983; in the data active means inhibition above about 20%;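 further: E. coli strain V66 grown with compound alone and no phage infection; 0% = bacteria with DMSO vehicle only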); settings: absorbance (OD) growth, at 11.9 µM, hits give high values
[28] = growth loss of phage-infected AddAB-carrying E. coli, confirmation, counter-screen for RecBCD inhibitor project, absorbance, E. coli V3065, T4 phage (AID 651984;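 active means mean inhibition above the solvent-only control wells' mean plus 3 SD, cut at about 22% in these data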;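 further: higher means less bacterial growth from phage killing when AddAB is blocked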); settings: E. coli expressing H. pylori AddAB + T4 phage, OD growth; at 11.9 µM; hits give high values; gene 2 mutant T4, recBCD-deleted host
[29] = Gal4-VP16 luciferase reporter inhibitors, counter-screen for COUP-TFII antagonist project, cell-based, luminescence, HEK293 (AID 687007; in the data active means inhibition above about 13%); settings: at 8.5 µM, hits give high values
[30] = molecular target: COUP transcription factor 2 (Homo sapiens) (UniProt P24468); experiment: NR2F2 transcriptional activity inhibitors, confirmation, cell-based, luciferase reporter, HEK293, triplicate (AID 687008;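 active means mean inhibition over three repeats above a set limit taken from the earlier primary screen, cut at about 38% in these data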;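 further: 100% = cells given the luciferase reporter alone without the COUP-TF2 vector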); settings: HEK293 NGFI-A luciferase reporter, luminescence; at 8.5 µM; hits give high values
[31] = test system: Fam108b (Abhd17b) serine hydrolase [Mus musculus]; experiment: mouse Fam108b serine hydrolase inhibitors, confirmation, counter-screen for RBBP9 inhibitor project, biochemical, fluorescence polarization, triplicate (AID 1978;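 active means inhibition above a limit from the primary screen, the mean over all compounds plus 3 SD, cut at about 19% in these data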;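 further: 0% = median of active Fam108b wells and 100% = catalytically dead S170A mutant; inhibitors free the probe so polarization falls as inhibition rises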); settings: recombinant Fam108b, FP-Rh probe fluorescence polarization; at 9.51 µM; hits give high values
[32] = molecular target: Bcl-2-like protein 1 (Homo sapiens) (UniProt Q07817); experiment: Bcl-xL inhibitors blocking Bim BH3 binding, confirmation, counter-screen for MCL1 inhibitor project, biochemical, fluorescence polarization (AID 2166;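 active means inhibition above a cutoff equal to the mean inhibition of all tested compounds plus 3 SD, cut at about 30% in these data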); settings: GST-Bcl-xL / FITC-Bim BH3 peptide FP binding; at 10.9 µM; hits give high values
[33] = molecular target: Induced myeloid leukemia cell differentiation protein Mcl-1 (Homo sapiens) (UniProt Q07820); experiment: inhibitors of MCL1 binding to BIM-BH3, confirmation, biochemical, fluorescence polarization, triplicate (AID 2168;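 active means inhibition above the average of all tested compounds plus 3 SD, cut at about 40% in these data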;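 further: 0% = DMSO wells and 100% = unlabeled Bim-BH3 control peptide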); settings: GST-MCL1 / FITC-Bim-BH3 fluorescence polarization; at 10.9 µM; hits give high values
Sequence of Induced myeloid leukemia cell differentiation protein Mcl-1 (Homo sapiens) (Q07820 whole entry, looked up): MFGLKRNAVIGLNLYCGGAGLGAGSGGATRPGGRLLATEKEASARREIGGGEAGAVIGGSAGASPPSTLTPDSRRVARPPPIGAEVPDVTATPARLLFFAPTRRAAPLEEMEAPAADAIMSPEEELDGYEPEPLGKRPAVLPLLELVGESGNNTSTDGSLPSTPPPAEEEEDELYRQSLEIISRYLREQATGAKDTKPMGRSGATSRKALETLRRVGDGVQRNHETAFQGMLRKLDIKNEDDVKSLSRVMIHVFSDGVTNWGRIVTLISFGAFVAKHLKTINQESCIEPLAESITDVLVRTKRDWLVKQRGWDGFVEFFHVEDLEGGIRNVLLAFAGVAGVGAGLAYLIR

Sequence of Sphingosine 1-phosphate receptor 4 (Homo sapiens) (O95977 whole entry, looked up): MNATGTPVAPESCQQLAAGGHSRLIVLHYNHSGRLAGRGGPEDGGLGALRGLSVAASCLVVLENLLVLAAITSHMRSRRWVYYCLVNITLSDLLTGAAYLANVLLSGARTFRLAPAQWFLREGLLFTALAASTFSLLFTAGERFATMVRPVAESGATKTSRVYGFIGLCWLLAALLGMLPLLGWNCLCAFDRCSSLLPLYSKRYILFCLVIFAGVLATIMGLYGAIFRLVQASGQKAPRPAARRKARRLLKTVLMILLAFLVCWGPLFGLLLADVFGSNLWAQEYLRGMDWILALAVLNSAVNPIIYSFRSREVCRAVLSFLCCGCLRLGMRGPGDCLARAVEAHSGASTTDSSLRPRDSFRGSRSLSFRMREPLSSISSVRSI
Sequence of Peroxisome proliferator-activated receptor gamma (Homo sapiens) + Nuclear receptor coactivator 3 (Homo sapiens) (P37231 whole entry, looked up, the tested form may be a part): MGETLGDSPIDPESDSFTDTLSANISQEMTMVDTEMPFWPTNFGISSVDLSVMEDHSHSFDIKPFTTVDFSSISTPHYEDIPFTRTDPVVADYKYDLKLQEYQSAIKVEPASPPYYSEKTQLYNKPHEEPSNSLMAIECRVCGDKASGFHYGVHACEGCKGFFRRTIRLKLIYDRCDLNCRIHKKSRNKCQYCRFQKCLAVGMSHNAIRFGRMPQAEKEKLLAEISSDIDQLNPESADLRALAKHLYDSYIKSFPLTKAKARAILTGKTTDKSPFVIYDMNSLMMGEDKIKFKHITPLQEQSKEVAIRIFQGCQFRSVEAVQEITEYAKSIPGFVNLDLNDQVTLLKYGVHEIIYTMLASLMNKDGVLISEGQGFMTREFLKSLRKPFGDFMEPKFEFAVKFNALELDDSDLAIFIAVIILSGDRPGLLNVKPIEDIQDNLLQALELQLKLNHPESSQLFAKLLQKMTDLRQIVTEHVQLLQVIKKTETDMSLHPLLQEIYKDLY
Sequence of Peroxisome proliferator-activated receptor gamma (Homo sapiens) + Nuclear receptor coactivator 3 (Homo sapiens) (Q9Y6Q9 whole entry, looked up, the tested form may be a part): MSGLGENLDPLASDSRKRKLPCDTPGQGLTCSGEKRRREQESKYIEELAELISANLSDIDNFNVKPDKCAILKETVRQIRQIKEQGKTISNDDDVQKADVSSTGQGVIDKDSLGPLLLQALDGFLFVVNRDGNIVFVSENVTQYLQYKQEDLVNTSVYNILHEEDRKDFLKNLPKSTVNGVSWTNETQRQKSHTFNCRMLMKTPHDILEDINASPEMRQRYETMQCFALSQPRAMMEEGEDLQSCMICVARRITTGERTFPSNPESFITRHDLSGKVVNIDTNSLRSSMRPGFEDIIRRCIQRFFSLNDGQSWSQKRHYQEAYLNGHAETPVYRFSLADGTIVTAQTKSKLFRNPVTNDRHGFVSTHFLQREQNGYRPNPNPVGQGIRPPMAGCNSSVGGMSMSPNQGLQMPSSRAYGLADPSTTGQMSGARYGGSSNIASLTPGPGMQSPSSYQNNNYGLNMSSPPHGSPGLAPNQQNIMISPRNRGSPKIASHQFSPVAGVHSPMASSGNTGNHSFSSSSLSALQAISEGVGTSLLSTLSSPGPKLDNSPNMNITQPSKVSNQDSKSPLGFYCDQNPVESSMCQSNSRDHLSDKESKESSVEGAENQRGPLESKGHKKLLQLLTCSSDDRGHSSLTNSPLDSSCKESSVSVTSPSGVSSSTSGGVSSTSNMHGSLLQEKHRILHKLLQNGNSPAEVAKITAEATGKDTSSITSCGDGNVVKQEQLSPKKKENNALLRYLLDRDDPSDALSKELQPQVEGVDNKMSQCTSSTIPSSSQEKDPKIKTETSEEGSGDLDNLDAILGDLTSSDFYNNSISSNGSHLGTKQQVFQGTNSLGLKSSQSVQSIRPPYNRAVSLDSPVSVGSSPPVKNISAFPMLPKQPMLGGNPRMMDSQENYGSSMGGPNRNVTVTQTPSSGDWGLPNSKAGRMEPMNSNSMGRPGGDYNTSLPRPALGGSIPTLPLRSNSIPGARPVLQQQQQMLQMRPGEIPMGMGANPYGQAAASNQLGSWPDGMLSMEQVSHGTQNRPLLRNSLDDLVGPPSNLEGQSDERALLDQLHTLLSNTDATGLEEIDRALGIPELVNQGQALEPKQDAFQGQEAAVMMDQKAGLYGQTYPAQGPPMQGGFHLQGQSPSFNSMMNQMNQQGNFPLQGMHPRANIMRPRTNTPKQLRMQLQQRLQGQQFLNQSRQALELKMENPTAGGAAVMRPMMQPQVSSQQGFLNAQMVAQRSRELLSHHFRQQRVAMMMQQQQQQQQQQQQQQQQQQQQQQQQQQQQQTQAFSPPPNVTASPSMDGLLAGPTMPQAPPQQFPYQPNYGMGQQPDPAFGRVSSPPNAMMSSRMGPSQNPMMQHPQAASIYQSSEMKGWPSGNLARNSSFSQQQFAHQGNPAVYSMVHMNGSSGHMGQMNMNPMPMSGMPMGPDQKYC
Sequence of Peroxisome proliferator-activated receptor gamma (Homo sapiens) (P37231 whole entry, looked up): as the sequence (P37231 whole entry, looked up, the tested form may be a part) above
Sequence of Sphingosine 1-phosphate receptor 1 (Homo sapiens) (P21453 whole entry, looked up): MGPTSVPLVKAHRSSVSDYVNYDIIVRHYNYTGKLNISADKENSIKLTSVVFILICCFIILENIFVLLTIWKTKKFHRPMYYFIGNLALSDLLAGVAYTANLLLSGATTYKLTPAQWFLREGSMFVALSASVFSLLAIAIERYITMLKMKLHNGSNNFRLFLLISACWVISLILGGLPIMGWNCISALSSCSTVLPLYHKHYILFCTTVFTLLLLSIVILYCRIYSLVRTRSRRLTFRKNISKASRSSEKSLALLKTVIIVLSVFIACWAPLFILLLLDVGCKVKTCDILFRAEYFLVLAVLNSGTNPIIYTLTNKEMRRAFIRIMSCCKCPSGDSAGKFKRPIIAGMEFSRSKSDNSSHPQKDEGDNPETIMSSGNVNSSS
Sequence of Neuropeptide Y receptor type 2 (Homo sapiens) (P49146 whole entry, looked up): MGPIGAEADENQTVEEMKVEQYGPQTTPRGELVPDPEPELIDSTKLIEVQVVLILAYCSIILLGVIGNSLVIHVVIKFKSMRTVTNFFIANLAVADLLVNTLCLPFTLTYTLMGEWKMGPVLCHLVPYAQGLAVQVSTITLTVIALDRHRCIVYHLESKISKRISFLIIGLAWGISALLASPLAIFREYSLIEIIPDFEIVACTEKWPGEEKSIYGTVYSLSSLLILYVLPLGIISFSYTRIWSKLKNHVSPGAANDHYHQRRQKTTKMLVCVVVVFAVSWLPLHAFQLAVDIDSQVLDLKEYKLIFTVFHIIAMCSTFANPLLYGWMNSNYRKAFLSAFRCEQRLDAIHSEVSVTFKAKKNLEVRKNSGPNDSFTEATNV
Sequence of Neuropeptide Y receptor type 1 (Homo sapiens) (P25929 whole entry, looked up): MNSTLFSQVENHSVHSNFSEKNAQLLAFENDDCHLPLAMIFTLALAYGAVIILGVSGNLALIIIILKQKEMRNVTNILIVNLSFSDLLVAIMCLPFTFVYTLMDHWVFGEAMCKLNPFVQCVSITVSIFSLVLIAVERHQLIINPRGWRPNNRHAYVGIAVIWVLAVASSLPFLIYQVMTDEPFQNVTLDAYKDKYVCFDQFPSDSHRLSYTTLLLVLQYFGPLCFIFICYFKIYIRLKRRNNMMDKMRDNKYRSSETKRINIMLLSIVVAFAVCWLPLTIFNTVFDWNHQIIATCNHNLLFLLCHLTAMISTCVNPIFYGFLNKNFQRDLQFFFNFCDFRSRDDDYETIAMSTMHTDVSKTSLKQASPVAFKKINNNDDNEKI
Sequence of Photoreceptor-specific nuclear receptor (Homo sapiens) (Q9Y5X4 whole entry, looked up, the tested form may be a part): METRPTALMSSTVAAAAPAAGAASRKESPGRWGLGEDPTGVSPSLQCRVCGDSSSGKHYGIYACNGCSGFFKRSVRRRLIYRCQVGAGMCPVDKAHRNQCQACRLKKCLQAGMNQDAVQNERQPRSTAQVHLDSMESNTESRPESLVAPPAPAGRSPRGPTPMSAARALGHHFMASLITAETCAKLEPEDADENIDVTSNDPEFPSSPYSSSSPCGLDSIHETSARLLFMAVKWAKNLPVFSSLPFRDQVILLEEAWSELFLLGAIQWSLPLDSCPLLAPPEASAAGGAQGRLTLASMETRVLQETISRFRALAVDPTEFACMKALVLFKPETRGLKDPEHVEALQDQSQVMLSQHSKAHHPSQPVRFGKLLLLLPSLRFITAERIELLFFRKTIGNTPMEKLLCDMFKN
Sequence of Bcl-2-like protein 1 (Homo sapiens) (Q07817 whole entry, looked up): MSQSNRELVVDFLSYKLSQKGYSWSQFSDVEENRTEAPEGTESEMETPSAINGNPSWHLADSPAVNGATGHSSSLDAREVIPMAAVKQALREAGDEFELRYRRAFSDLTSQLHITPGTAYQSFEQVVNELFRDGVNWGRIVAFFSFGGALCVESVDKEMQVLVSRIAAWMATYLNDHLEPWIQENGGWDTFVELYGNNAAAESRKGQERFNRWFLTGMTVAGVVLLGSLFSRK

CCc1c(C)nc2cc(-c3cccs3)[nH]n2c1=O
inactive: inhibition [1] 5.18% | inhibition [2] 12.8%

O=C(/C=C/c1ccc(Cl)cc1Cl)c1cccnc1
active: inhibition [1] 43.4%
inactive: inhibition [2] 23.6%

CC(=O)n1c(C=Nc2ccccc2)c(O)c2ccccc21
inactive: activation [3] 2.33% | activation [4] 0.42% | activation [5] 5.23% | activation [6] 0.1% | activation [7] 4.63%

O=C(CSc1c2c(nc3ccc(Cl)cc13)CCCC2)NCc1ccco1
inactive: activation [3] 19.2% | activation [4] 15.5% | activation [5] 14.4%

C[C@@H](NC(=O)OC(C)(C)C)c1nnc(S(=O)(=O)Cc2ccccc2)o1
active: inhibition [1] 83.4%
inactive: inhibition [2] 36.6%

O=C(CC(O)(C(F)(F)F)C(F)(F)F)Nc1ccc(Cl)c(Cl)c1
active: inhibition [1] 37.4% | activation [12] 11.5% | inhibition [13] 16.9% | inhibition [14] 21.6% | inhibition [16] 58.7% | inhibition [17] 65.2% | inhibition [19] 74.2% | inhibition [20] 99.8% | inhibition [21] 89.7% | inhibition [22] 74.3% | inhibition [23] 102% | inhibition [24] 90.4% | inhibition [25] 88.5% | inhibition [26] 16.8% | inhibition [27] 20.4% | inhibition [28] 22.1% | inhibition [29] 20.4% | inhibition [30] 62.1%
inactive: activation [8] 17% | inhibition [2] 8.72% | activation [9] -22.8% | activation [10] -13.7% | inhibition [11] -7.55% | inhibition [15] 16.9% | inhibition [18] 46.4%

CCN(/N=C/c1ccc(N(C)C)cc1)c1nc2ccccc2[nH]1
inactive: activation [3] 9.9% | activation [4] 6.2% | activation [5] 6.08%

CSc1c(SCc2ccccc2)cnn(Cc2ccccc2)c1=O
active: activation [3] 34.4% | activation [4] 28.5% | activation [5] 25.9%
inactive: inhibition [31] 0.05% | inhibition [32] -5.91% | inhibition [33] -3.67%
